D2 PAM-1: positively modulates the human D2 dopamine receptor allosterically; potentiation, % at 10 µM; 340,000 tested, 0.34% active; P14416; HEK293 T-REx D2, calcium flux, EC20 dopamine potentiation;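 active = potentiation over 3 SD above the plate norm, cut at about 30% in these data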
Target sequence (P14416 whole entry, looked up): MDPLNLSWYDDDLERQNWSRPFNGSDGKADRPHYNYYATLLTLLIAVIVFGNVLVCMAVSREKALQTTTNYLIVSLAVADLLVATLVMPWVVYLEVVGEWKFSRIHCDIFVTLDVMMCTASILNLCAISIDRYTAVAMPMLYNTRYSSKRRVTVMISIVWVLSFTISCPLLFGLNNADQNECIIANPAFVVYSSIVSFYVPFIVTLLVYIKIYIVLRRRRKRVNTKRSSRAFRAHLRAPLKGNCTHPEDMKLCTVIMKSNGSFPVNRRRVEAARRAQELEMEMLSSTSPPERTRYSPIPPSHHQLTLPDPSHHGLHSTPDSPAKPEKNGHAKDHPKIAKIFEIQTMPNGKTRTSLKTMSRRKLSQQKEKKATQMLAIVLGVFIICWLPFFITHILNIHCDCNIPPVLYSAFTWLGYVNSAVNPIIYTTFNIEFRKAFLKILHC
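Cells plated with tetracycline inducer and held overnight at 30 C; calcium dye loaded 30–90 min at room temperature; baseline taken, compound added and read 180 s; EC20 dopamine then added and read 180 s.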
D2 antagonist: antagonizes the human D2 dopamine receptor | P14416 | HEK293 TREx D2 cells, calcium flux, dopamine EC80 | inhibition, % at 10 µM | 340,000 tested, 2% active | AID 485344; in the data active = inhibition above about 30%; inactive = below that, where a call was filed
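Dopamine at EC80 is the agonist stimulus; test compounds precede it by 180 s. Calcium flux read kinetically in a force-coupled, inducible HEK293 T-REx D2 cell line.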
D2 ag-1: agonists of human D2 dopamine receptor (beta-arrestin). P14416. DiscoveRx PathHunter D2 beta-arrestin, luminescence, 90 min; 100% = 57 uM dopamine signal. activation, % (concentration not given with the values). 360,000 tested, 0.084% active. AID 624465; in the data active = activation above about 40%; inconclusive = between about 15% and that limit
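DiscoveRx PathHunter D2 beta-arrestin cells (2,100/well) attached overnight, then compound-stimulated 90 min at 37 C in HBSS/10 mM HEPES/0.1% Tween-20 buffer; beta-galactosidase complementation read by luminescence after 1 h at ambient temperature. Dopamine 57 uM final (EC100) as control.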
D2 ag-2: activates the human D2 dopamine receptor | P14416 | HEK293 T-REx D2 cells, calcium flux agonist mode | activation, % at 2 µM | 340,000 tested, 0.53% active | AID 485358;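 active = activation over 3 SD above normal in the single-dose calcium agonist read, cut at about 30% in these data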
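In this primary screen, compounds producing a positive calcium signal within 180 s of addition to tetracycline-induced, force-coupled HEK293 Trex D2 cells are flagged; cells are dye-loaded with a no-wash calcium kit beforehand.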
D2 PAM-2: positive allosteric modulators of human D2 dopamine receptor | P14416 | DiscoveRx D2 beta-arrestin cells, luminescence, 90 min; 100% = 57 uM dopamine signal | potentiation, % (concentration not given with the values) | 360,000 tested, 0.23% active | AID 624464; in the data active = potentiation above about 50%; inconclusive = mostly about 30% to 49%
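PathHunter beta-arrestin assay in DiscoveRx D2 cells. Compounds were added with an EC20 of dopamine (50 nM final) for 90 min at 37 deg C. Luminescence was read 1 h after detection reagent, with 57 uM dopamine as the EC100 control.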
Large screens that a line does not name were inactive. Sampled rows, rich in hits. Any-hit rate of the full collection: about 2.4%.

O=C(COc1cc2oc(=O)c3c(c2cc1Cl)CCC3)NCCCN1CCCC1=O	none
Cc1ccc(Oc2ncc(CN3CCOCC3)s2)cc1	none
Cc1ccccc1NC(=O)c1ccc(NC(=O)c2ccco2)cc1	D2 antagonist 45
O=C(N/N=C/c1ccc(OC(F)F)cc1)C1=COCCO1	none
O=C(CCn1ccc2cc(S(=O)(=O)N3CCCC3)ccc21)NCc1cccc(Br)c1	none (no result: D2 antagonist, D2 ag-1, D2 PAM-2)
COC(=O)c1ccc(C)c(NC(=O)CCc2ccc(OC)cc2)c1	none
O=C(CSc1nc2ccc(Cl)cc2[nH]1)NCCc1ccc(Cl)cc1	none
CCOC(=O)C1(Cc2ccccc2)CCN(Cc2cnn(-c3ccccc3)c2)CC1	D2 antagonist 33
CCCCNC(=O)NCC(=O)Nc1ccc(F)c(F)c1	D2 antagonist 40.1
Cc1ccc(-c2nnc(SCC(=O)c3ccc(Cl)cc3)n2-c2ccccc2)cc1	none (no result: D2 antagonist, D2 ag-1, D2 PAM-2)
O=C(NC1CCCC1)c1ccc2nc[nH]c2c1	D2 PAM-1 37.7
COc1ccc(N(CC(=O)Nc2ccc3c(c2)OCO3)S(=O)(=O)c2ccccc2)cc1OC	none
CCN(c1ncnc2c1cnn2-c1cc(Cl)ccc1C)C1CCCCC1	none (no result: D2 antagonist, D2 ag-1, D2 PAM-2)
CC(C)Cc1ccc(C(C)C(=O)Nc2cccnc2)cc1 (stereo unspecified)	none
CC(C)CCNC(=O)C1CCC(CNS(=O)(=O)c2ccc(Cl)cc2)CC1 (stereo unspecified)	D2 antagonist 34.2
COc1ccccc1N1CCN(CCOc2c(OC)cccc2OC)CC1	D2 antagonist 97.5
COCCn1c(C)cc(C(=O)Cn2nc(C(=O)O)c3ccccc3c2=O)c1C	D2 antagonist 32.4
O=C(CSc1cc(Cl)ccc1Cl)NC1CC1	none
CC(=O)c1cccc(NC(=O)c2ccc3ccccc3c2)c1	D2 antagonist 31.4
CCOc1ccccc1NC(=O)Cn1c(=O)n(Cc2cccs2)c(=O)c2cccnc21	none (no result: D2 antagonist, D2 ag-1, D2 PAM-2)
COc1ccc(/C=C/C(=O)Nc2ccccc2C(=O)NCC(c2ccc(OC)cc2)N(C)C)cc1 (stereo unspecified)	D2 antagonist 60.2 (no result: D2 PAM-1)
CC(=O)C(C(C)=O)c1c(Cl)c(O)c(O)c2c(C(=O)c3ccccc3)coc12	D2 ag-1 inconclusive, D2 PAM-2 103
Cc1cc2c(OCC(O)CNC3CCCCC3)cccc2[nH]1 (stereo unspecified)	D2 antagonist 60
Cc1ccc(C)c(OCCCNC2CCCC2)c1C	none
COc1ccc(S(=O)(=O)CCc2nc3ccccc3s2)cc1	D2 antagonist 59
O=C(O)c1cccnc1C(=O)N1CCc2c([nH]c3ccccc23)C1C(F)(F)F (stereo unspecified)	none
O=C(Cc1ccc(F)cc1)NC1CC(=O)N(c2ccccc2)C1 (stereo unspecified)	none (no result: D2 antagonist, D2 ag-1, D2 PAM-2)
C/C(=N\NC(=O)c1ccc(C)cc1C)c1ccc2c(c1)OCO2	none
O=C(NC(=S)NCc1ccccc1)c1ccccc1	D2 antagonist 35.8
Cc1ccc(C(=O)COC(=O)c2cccc(NC(=O)c3ccc([N+](=O)[O-])cc3[N+](=O)[O-])c2)cc1	D2 ag-1 inconclusive, D2 PAM-2 122
O=C(COc1cccc2cccnc12)Nc1ccccc1N1CCOCC1	D2 antagonist 30 (no result: D2 PAM-1)
CC1C2CC(C/C2=N/NC(=O)c2cccs2)C1(C)C (stereo unspecified)	none
O=[N+]([O-])c1ccccc1NCCNS(=O)(=O)c1ccc(Cl)cc1	D2 antagonist 34
COC(=O)c1ccc(OCC(O)CN2CCN(C(=O)c3ccco3)CC2)cc1 (stereo unspecified)	D2 ag-1 inconclusive
N#Cc1c(NC(=O)CSc2nc(-c3ccco3)cc(C(F)(F)F)n2)sc2c1CCCC2	D2 PAM-1 44
CCCCCCOC(=O)CC1CC(C(C)=O)C1(C)C (stereo unspecified)	none (no result: D2 PAM-1, D2 antagonist, D2 ag-2)
O=C(c1cccc([N+](=O)[O-])c1)N1CCN(C/C=C/c2ccccc2)CC1	none
CCCc1cc(=O)n2[nH]c(C)c(-c3ccccc3)c2n1	none (no result: D2 PAM-1, D2 antagonist, D2 ag-2)
O=C(Nc1ccc(F)c(Cl)c1)c1cc(C2CCCCN2C(=O)c2ccccc2)on1 (stereo unspecified)	none (no result: D2 PAM-1, D2 antagonist, D2 ag-2)
Cc1cc2oc(C(=O)Nc3c(C(=O)Nc4ccccc4)oc4ccccc34)cc(=O)c2cc1C	none (no result: D2 antagonist, D2 ag-1, D2 PAM-2)
COc1cccc(CN2C(=O)C(C)N(C(=O)c3ccccc3)c3ccccc32)c1 (stereo unspecified)	D2 PAM-1 31.1
COc1ccccc1C(=O)Nc1ccnn1C1CCN(Cc2cn(C)c3ccccc23)CC1	D2 antagonist 62
COc1ccc(OCCCC(=O)NCC(C)C)cc1	D2 antagonist 31
c1ccc(-c2nc(NCc3ccco3)c3oc4ccccc4c3n2)cc1	D2 PAM-1 33
CCCOc1ccc(C(=O)NNC(=S)NC(C)=O)cc1	none (no result: D2 antagonist, D2 ag-2)
CCCC(=O)CN1C(=O)C2(OCCO2)c2ccccc21	D2 PAM-1 36
CCSc1nc2c([nH]c3ccccc32)c(=O)n1-c1ccc(OC)cc1	none (no result: D2 antagonist, D2 ag-1, D2 PAM-2)
O=C(N1CCN(c2ccccc2)CC1)C(F)(F)C(F)F	none
Cc1cc(C)cc(-n2c(SCC(N)=O)nc3c(oc4ccccc43)c2=O)c1	none (no result: D2 antagonist, D2 ag-1, D2 PAM-2)
COc1ccc(OCc2cc(C(=O)N(C)CCC3CCOCC3)no2)c(Cl)c1	D2 antagonist 65
COc1ccc(-n2nc([N+](=O)[O-])c(=NCc3ccco3)n2O)cc1	D2 ag-1 inconclusive, D2 PAM-2 inconclusive
CCOc1ccc(N(CC(=O)Nc2cc(C)cc(C)c2)S(C)(=O)=O)cc1	D2 antagonist 40.8
CC(NS(=O)(=O)c1ccc(OCC(=O)N2CCOCC2)c(Cl)c1)c1ccccc1 (stereo unspecified)	none
Nc1nnc(-c2ccccc2F)s1	D2 antagonist 44.9
Cc1nn(Cc2ccccc2)c(C)c1NC(=O)c1noc2c1CCc1ccccc1-2	D2 PAM-1 31
COc1ccc(S(=O)(=O)Nc2cc3c(cc2NCc2ccccc2)n(C)c(=O)n3C)cc1	none (no result: D2 antagonist, D2 ag-1, D2 ag-2, D2 PAM-2)
O=C(COC(=O)Cc1ccsc1)Nc1ccccc1	none
Fc1ccccc1N1CCN(CCCc2ccccc2)CC1	D2 antagonist 74
CCOc1ccccc1OCCNC1CCCC1	D2 antagonist 62
COc1cc2[nH]c(C(=O)NCC3CCCO3)cc2c(OC)c1OC (stereo unspecified)	D2 antagonist 55.3
COc1ccc(C(=O)N[C@H](C(=O)OCn2nnc3ccccc3c2=O)C(C)C)cc1	none
CCc1cnc2c(c1SCc1c(F)cccc1Cl)c(=O)n(C)c(=O)n2C	none (no result: D2 antagonist, D2 ag-1, D2 PAM-2)
COc1ccc(/C=C/C(=O)O/N=C(\N)c2ccccc2)cc1OC	D2 PAM-2 52.4
CCCCCCc1c(C)c2c(cc(C)c3c(C)coc32)oc1=O	none (no result: D2 antagonist, D2 ag-1, D2 PAM-2)
